From PubChem BioAssay AID2807 (Vanderbilt High Throughput Screening Facility, 2010)
Entries with a potency or affinity are not part of this list.

Molecular target: Metabotropic glutamate receptor 4 (Homo sapiens) (UniProt Q14833)
Experiment: PubChem AID 2807
Conditions: CHO hmGluR4/Gqi5 calcium mobilization, PAM potentiation; series mostly up to 30 µM; potentiation (% max glutamate): at the top concentration; call rule not given here

Sequence of Metabotropic glutamate receptor 4 (Homo sapiens) (Q14833 whole entry, looked up): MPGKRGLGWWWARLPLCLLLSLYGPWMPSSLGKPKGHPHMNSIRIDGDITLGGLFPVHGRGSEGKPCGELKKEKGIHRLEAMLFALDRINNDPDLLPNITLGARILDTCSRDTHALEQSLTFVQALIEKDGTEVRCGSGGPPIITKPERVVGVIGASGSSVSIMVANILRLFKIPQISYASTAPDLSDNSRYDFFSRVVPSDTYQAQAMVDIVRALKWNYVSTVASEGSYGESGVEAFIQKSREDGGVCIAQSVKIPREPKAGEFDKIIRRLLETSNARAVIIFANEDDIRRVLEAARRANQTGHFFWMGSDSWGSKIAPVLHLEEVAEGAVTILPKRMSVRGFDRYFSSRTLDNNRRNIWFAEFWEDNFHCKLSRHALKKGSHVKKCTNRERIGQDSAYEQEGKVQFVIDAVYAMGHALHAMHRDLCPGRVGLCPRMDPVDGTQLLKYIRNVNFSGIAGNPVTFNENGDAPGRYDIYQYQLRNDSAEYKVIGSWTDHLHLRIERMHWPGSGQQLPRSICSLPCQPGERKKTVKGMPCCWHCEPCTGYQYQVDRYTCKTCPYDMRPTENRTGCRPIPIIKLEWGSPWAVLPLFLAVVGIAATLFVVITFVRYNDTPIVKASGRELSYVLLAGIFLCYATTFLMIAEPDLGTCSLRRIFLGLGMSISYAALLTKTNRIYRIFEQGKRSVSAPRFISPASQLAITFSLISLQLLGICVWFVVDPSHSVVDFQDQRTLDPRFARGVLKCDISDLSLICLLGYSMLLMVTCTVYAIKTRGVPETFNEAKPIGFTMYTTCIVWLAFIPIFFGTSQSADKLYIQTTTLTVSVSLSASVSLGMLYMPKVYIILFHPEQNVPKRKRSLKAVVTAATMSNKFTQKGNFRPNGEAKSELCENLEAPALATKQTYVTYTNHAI

Potentiation (% max glutamate), inactive:
O=C(Nc1ccc(Cl)c(Cl)c1)c1cnccn1 15.3%
Cn1cccc1C(=O)Nc1ccc(Cl)c(Cl)c1 23.5%
O=C(Nc1ccc(Cl)c(Cl)c1)C1CCCCC1 28.3%
O=C(Nc1ccc(Cl)c(Cl)c1)c1cc2ccccc2o1 22.2%
O=C(Nc1ccc(Cl)c(Cl)c1)c1ccc(-c2ccccc2)o1 18%
O=C(Nc1ccc(Cl)c(Cl)c1)c1ccccc1 29.1%
